Experimental data published in PubChem BioAssay.
The source made the active and inactive calls. Unless noted, no rule for the calls is given here.

Experiments:
[1] = tested on: Wnt5a (protein binding on small-molecule microarray); experiment: small molecules binding Wnt5a protein – biophysical, small-molecule microarray, 635/667 nm fluorescence, primary screen (AID 1142); details: 635 nm fluorescence, higher = more signal;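 also: fluorescence read at 667 nm with signal to noise per printed feature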
[2] = ATP-based viability of Huh7 replicon cells – cell-based, CellTiter-Glo luminescence, basal, 48 h, cytotoxicity control for HCV replication inhibitor project, primary screen (AID 1143); details: higher = more signal, called active from +8 up or from −8 down;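 also: Huh7 hepatoma cells carrying a hepatitis C replication reporter with no stimulus; test concentration not given here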
[3] = Pseudomonas biofilm growth suppression – PAO1 strain, BacTiter-Glo luminescence, LB-PBS, primary screen (AID 1144); details: P. aeruginosa PAO1 biofilm, 12 h, higher = more signal
[4] = basal CRE-LacZ reporter activity in PC12 – cell-based, unstimulated, primary screen (AID 1145); details: no forskolin, luminescence, 4.5 h, higher = more signal, called active from +8 up or from −8 down
[5] = forskolin-driven CRE-LacZ activity in PC12 – cell-based, CRE-LacZ reporter, forskolin-stimulated, primary screen (AID 1146); details: luminescence, 4.5 h, higher = more signal, called active from +8 up or from −8 down;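 also: PC12 cells with 6xCRE LacZ reporter stimulated by forskolin 10 µM; beta-galactosidase reporter signal reflecting CREB driven transcription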
[6] = target: Streptavidin (Streptomyces avidinii) (UniProt P22629); experiment: compounds binding control protein streptavidin – biophysical, small-molecule microarray, 635/667 nm fluorescence, artefact control for SMM compound annotation, primary screen (AID 1147); details: higher = more signal;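 also: signal reflects streptavidin binding to arrayed compounds as a control protein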
Sequence of Streptavidin (Streptomyces avidinii) (P22629 whole entry, looked up): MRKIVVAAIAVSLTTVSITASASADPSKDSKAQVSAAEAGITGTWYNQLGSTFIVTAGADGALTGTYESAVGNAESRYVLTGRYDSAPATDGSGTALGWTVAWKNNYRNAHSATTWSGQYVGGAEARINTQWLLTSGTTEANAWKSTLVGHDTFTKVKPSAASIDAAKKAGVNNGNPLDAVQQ

[7] = probe aInhba binding on compound microarray – biochemical, small-molecule microarray, 635/667 nm fluorescence, primary screen (AID 1148); details: higher = more signal;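 also: score merges 667nm spot fluorescence with signal-to-noise for antibody binding to printed compounds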
Torsin-1A (Homo sapiens) [8] = target: Torsin-1A (Homo sapiens) (UniProt O14656); experiment: TOR1A wild-type binding on microarray – cell lysate, small-molecule microarray, lysate, 635/667 nm, primary screen (AID 1149); details: COS7 hTOR1A-WT lysate, 635 nm fluorescence, higher = more signal
Sequence of Torsin-1A (Homo sapiens) (O14656 whole entry, looked up): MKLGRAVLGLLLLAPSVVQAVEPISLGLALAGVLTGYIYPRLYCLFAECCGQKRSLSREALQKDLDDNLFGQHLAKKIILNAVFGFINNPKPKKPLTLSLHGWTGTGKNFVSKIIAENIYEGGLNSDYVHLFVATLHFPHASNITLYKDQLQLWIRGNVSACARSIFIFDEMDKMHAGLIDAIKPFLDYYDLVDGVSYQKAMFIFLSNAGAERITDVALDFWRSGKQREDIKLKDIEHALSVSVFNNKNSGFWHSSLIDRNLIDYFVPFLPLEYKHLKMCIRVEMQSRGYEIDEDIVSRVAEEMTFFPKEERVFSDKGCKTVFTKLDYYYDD

Torsin-1A (Homo sapiens) [9] = target: Torsin-1A (Homo sapiens) (UniProt O14656); experiment: torsin A mutant lysate binding on microarrays – cell lysate, small-molecule microarray, COS7 lysate, 635/667 nm fluorescence, primary screen (AID 1150); details: COS7 hTOR1A mutant lysate, 635 nm fluorescence, higher = more signal;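 also: score pools 667 nm emission and signal to noise measuring lysate protein binding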
[10] = tested on: Sonic hedgehog protein (Shh); experiment: Sonic hedgehog microarray binding compounds – biochemical, small-molecule microarray, 635/667 nm fluorescence, primary screen (AID 1151); details: 635 nm fluorescence, higher = more signal;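 also: Shh protein binding to compounds spotted on small-molecule microarray slides; score combines spot fluorescence intensity with signal-to-noise across triplicate slides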
[11] = optical density shifts of acrAB sulA E. coli – strain DRC41, OD650, 48 h, E. coli filamentation inducer project, primary screen (AID 1152); details: higher = more signal, called active from +8 up or from −8 down;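 also: E. coli MC1000 strain DRC41 lacking acrAB efflux pump and sulA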
[12] = probe aLefty1 binding on compound microarray – biochemical, small-molecule microarray, 635/667 nm fluorescence, primary screen (AID 1153); details: higher = more signal;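 also: score merges spot fluorescence with signal-to-noise ratio from the scanned slide images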
[13] = plasmodial surface anion channel blockers, osmotic lysis – cell-based, P. falciparum Indochina, OD700, 1 h, primary screen (AID 1154); details: P. falciparum Indochina infected RBC osmotic lysis, higher = more signal, called active from +8 up or from −8 down
[14] = plasmodial surface anion channel blockers, osmotic lysis – cell-based, P. falciparum Indochina, OD700, 2 h, primary screen (AID 1155);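 also: lysis reports solute entry through the parasite surface anion channel PSAC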; details: P. falciparum Indochina infected erythrocytes, higher = more signal, called active from +8 up or from −8 down
[15] = changes in parasitized red cell lysis, either direction – P. falciparum Indochina, OD700, 3 h, PSAC antagonist project, primary screen (AID 1156); details: P. falciparum-infected erythrocytes, osmotic lysis, higher = more signal, called active from +8 up or from −8 down
[16] = plasmodial surface anion channel blockers, osmotic lysis – cell-based, P. falciparum Indochina, OD700, 18 h, primary screen (AID 1157); details: P. falciparum Indochina infected erythrocytes, osmotic lysis OD700, 18 h; higher = more signal, called active from +8 up or from −8 down
[17] = S6 kinase pathway phospho-S6 level changes – cell-based, A549, cytoblot, luminescence, serum-stimulated, primary screen (AID 1158); details: 5 h, higher = more signal;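 also: serum-stimulated A549 lung adenocarcinoma cells; signal is phosphorylated S6 detected by cytoblot immunostaining with HRP secondary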
[18] = target: NADPH oxidase 2 (Homo sapiens) (UniProt P04839); experiment: compounds shifting NOX2 Amplex Red fluorescence – cell-based, HEK293-NOX2, PMA-stimulated, NOX inhibitor project, primary screen (AID 1159); details: 45 min, higher = more signal, called active from +8 up or from −8 down; also: test concentration not given here
Sequence of NADPH oxidase 2 (Homo sapiens) (P04839 whole entry, looked up): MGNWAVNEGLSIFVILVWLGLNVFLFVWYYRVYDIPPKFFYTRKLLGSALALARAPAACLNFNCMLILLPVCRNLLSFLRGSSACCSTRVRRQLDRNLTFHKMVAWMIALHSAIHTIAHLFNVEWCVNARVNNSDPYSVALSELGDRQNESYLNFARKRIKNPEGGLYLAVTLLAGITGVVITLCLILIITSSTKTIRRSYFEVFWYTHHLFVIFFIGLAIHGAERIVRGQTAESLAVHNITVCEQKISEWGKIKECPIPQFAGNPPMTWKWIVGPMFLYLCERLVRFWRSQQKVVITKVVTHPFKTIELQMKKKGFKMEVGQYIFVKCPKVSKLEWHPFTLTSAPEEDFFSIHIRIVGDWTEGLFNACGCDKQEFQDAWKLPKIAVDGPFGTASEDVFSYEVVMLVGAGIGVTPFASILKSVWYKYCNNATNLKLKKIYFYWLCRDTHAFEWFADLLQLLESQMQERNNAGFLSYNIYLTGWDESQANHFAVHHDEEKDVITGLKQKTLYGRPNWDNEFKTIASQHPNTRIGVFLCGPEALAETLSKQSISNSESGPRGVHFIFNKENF

[19] = target: NADPH oxidase 4 (Homo sapiens) (UniProt Q9NPH5); experiment: compounds shifting NOX4 Amplex Red fluorescence – cell-based, HEK293-NOX4, tetracycline-induced, NOX inhibitor project, primary screen (AID 1160); details: HEK293-NOX4, Amplex Red H2O2 fluorescence, 45 min; higher = more signal, called active from +8 up or from −8 down
Sequence of NADPH oxidase 4 (Homo sapiens) (Q9NPH5 whole entry, looked up): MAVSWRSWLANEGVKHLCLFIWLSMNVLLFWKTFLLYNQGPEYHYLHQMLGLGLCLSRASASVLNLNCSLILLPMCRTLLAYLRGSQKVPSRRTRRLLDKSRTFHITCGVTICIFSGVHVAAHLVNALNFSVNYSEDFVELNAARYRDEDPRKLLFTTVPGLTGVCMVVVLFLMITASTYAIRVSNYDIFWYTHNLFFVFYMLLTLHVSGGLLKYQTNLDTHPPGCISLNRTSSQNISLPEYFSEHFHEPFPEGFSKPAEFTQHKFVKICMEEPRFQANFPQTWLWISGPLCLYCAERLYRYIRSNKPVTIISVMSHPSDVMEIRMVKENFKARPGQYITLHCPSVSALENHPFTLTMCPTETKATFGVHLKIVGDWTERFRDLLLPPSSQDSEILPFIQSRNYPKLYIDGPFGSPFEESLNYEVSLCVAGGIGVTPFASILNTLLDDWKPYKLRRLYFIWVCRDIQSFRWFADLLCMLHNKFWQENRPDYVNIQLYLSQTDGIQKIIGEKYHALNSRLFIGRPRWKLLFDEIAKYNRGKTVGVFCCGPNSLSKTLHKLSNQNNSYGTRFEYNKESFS

[20] = target: NADPH oxidase 5 (Homo sapiens) (UniProt Q96PH1); experiment: compounds shifting NOX5 Amplex Red fluorescence – cell-based, HEK293-NOX5, NOX inhibitor project, primary screen (AID 1161); details: HEK293-NOX5, ionomycin, 45 min, higher = more signal
Sequence of NADPH oxidase 5 (Homo sapiens) (Q96PH1 whole entry, looked up): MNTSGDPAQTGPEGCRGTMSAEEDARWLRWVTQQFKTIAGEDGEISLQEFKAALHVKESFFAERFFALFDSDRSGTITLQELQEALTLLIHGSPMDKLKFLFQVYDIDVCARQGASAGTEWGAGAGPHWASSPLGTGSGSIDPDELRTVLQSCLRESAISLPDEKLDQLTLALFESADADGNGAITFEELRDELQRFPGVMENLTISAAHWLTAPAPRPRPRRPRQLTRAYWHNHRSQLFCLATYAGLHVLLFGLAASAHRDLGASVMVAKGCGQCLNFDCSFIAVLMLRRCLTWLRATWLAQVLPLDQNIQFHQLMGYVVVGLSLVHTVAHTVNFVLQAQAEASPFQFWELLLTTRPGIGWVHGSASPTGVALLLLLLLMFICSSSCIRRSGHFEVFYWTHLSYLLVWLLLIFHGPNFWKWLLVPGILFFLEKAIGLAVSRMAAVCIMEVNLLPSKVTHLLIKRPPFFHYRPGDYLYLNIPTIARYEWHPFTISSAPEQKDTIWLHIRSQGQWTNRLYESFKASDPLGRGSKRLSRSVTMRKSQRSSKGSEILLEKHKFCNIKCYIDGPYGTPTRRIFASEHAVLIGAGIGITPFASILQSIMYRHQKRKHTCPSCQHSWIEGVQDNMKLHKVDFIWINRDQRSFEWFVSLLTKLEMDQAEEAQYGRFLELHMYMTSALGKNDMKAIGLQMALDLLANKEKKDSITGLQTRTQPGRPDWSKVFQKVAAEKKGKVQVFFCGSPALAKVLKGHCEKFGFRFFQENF

SMILES	composite z-score [1]	z-score [2]	z-score [3]	z-score [4]	z-score [5]	composite z-score [6]	composite z-score [7]	composite z-score (Torsin-1A (Homo sapiens) [8])	composite z-score (Torsin-1A (Homo sapiens) [9])	composite z-score [10]	z-score [11]	composite z-score [12]	z-score [13]	z-score [14]	z-score [15]	z-score [16]	z-score [17]	z-score [18]	z-score [19]	z-score [20]
O=C1[C@@H]2[C@@H](CC(COc3ccccc3)=C([C@H](O)CCc3ccccc3)[C@@H]2CO)C(=O)N1Cc1ccccc1	-0.0252	-2.37 (inactive)	-0.423 (inactive)	4.74 (inactive)	0.831 (inactive)	0.541	-0.274	-0.19	0.167	0.801	0.17 (inactive)	-0.0867	27.8 (active)	21.8 (active)	-0.602 (inactive)	2.05 (inactive)	0.05	-2.32 (inactive)	-0.526 (inactive)	-1.59
CC(C)(C)N1CC=CC23O[C@@H]4C=CCCOC(=O)C4[C@H]2C(=O)N(CCCCCCO)[C@@H]3C1=O (stereo not given in full)	-0.515	0.451 (inactive)	0.595 (inactive)	-0.0899 (inactive)	-0.254 (inactive)	-0.703	-0.0933	-1.15	-1.29	0.833	0.0094 (inactive)	0.365	0.683 (inactive)	0.181 (inactive)	0.639 (inactive)	0.233 (inactive)	1.78	0.882 (inactive)	-0.0325 (inactive)	2.08
COC(=O)C(CC#Cc1ccc2c(c1)[C@]1(C(=O)N2)[C@H](c2ccccc2OCCO)N2[C@H](c3ccccc3)[C@H](c3ccccc3)OC(=O)[C@H]2[C@@H]1C(=O)N1CCc2cc(OC)c(OC)cc2C1)C(=O)OC	0.237	-3.09 (inactive)	-0.888 (inactive)	-0.0515 (inactive)	0.509 (inactive)	1.11	-0.138	0.757	0.674	1.82	0.447 (inactive)	0.0215	3.28 (inactive)	2.24 (inactive)	2.54 (inactive)	1.25 (inactive)	-0.033	1.74 (inactive)	1.52 (inactive)	1.73
COc1ccc(C(=O)Nc2ccc3c(c2)[C@@]2(O[C@H](CCO)[C@@H]([Si](C)(C)c4ccc(OC)cc4)[C@@H]2C)C(=O)N3Cc2ccccc2)cc1	0.0753	-8.09 (active)	-0.0986 (inactive)	5.6 (inactive)	-0.352 (inactive)	0.0576	0.288	-0.193	0.46	1.93	-0.134 (inactive)	0.778	3.2 (inactive)	0.98 (inactive)	0.768 (inactive)	-0.188 (inactive)	0.721	-4.96 (inactive)	-1.62 (inactive)	0.371
COC(=O)C(CC#Cc1ccc2c(c1)[C@]1(C(=O)N2)[C@H](c2ccc(OCCO)cc2)N2[C@H](c3ccccc3)[C@H](c3ccccc3)OC(=O)[C@H]2[C@@H]1C(=O)N1CCCCCCC1)C(=O)OC	1.33	-1.99 (inactive)	-1.14 (inactive)	0.622 (inactive)	-0.159 (inactive)	2.97	1.88	2.01	1.9	0.582	-0.598 (inactive)	2.67	7.3 (inactive)	1.59 (inactive)	0.309 (inactive)	0.712 (inactive)	-0.173	0.783 (inactive)	0.196 (inactive)	1.44
COCCOC(=O)N1C(=O)[C@@]2(c3cc(C#CCNC(N)=O)ccc31)[C@H](C(=O)Nc1nc3ccccc3s1)[C@H]1C(=O)O[C@H](c3ccccc3)[C@H](c3ccccc3)N1[C@@H]2c1ccccc1OCCO	0.553	-2.11 (inactive)	-0.264 (inactive)	-0.465 (inactive)	-0.154 (inactive)	0.158	0.152	0.508	0.0351	1.82	1.14 (inactive)	0.646	2.15 (inactive)	0.215 (inactive)	0.483 (inactive)	-1.08 (inactive)	2.18	1.41 (inactive)	0.695 (inactive)	0.934
Cc1ccccc1C(O)C1C=CC2C(=O)N(c3ccccc3)C(=O)C2N1Nc1ccccc1 (stereo not given)	0.719	-0.383 (inactive)	-1.18 (inactive)	0.0501 (inactive)	0.0163 (inactive)	1.65	0.182	-0.241	0.191	0.442	-0.29 (inactive)	0.271	20.1 (active)	3.73 (inactive)	0.214 (inactive)	1.59 (inactive)	-0.495	-1.85 (inactive)	-2.96 (inactive)	-2.44
CC(C)=CCCC(C)=CC(O)C1C=CC2C(=O)NC(=O)C2N1Nc1ccc(Cl)cc1Cl (stereo not given)	0.623	-1.64 (inactive)	-0.815 (inactive)	0.822 (inactive)	0.501 (inactive)	1.26	-0.0035	-0.0743	0.622	0.737	-2.85 (inactive)	0.544	7.58 (inactive)	1.61 (inactive)	-0.519 (inactive)	1.39 (inactive)	-0.498	-1.84 (inactive)	-5.04 (inactive)	-1.53
COC(=O)[C@@]1(Cc2ccccc2)N=C(c2ccc(OCCCO)cc2)O[C@H]1c1ccccc1CN=[N+]=[N-]	0.289	-5.03 (inactive)	-0.621 (inactive)	-0.435 (inactive)	-1.97 (inactive)	-0.12	0.0227	0.009	0.668	1.88	1.11 (inactive)	0.313	23 (active)	7.26 (inactive)	-0.202 (inactive)	2.21 (inactive)	0.239	-6.02 (inactive)	-0.914 (inactive)	-3.31
